# Results as given in PubChem BioAssay (NCATS).
# Where “and” joins values, the source holds several entries; their conditions need not be identical. Equal values may be shown once. Inconclusive results are not listed. Where a call stands in place of a potency, no number is given. Calls of active or inactive are those of the source. Unless noted, calls come from the whole dose curve; as a rule, active = well fitted curve in the direction sought with a large enough effect in the repeat runs; inconclusive = weak or mixed curves; inactive = no such curve, though single readings can be large; an effect the other way counts as inactive or inconclusive.
# Experiments:
# [1] = target: Cytochrome P450 2D6 (Homo sapiens) (UniProt P10635); experiment: Cytochrome P450 family 2 subfamily D member 6 (CYP2D6) small molecule antagonists: luciferase biochemical (cell-free) qHTS assay (AID 1645840); conditions: P450-Glo CYP2D6 enzyme, luciferin luminescence, 1 h; series mostly up to 57.4 µM; note: nearly all actives have a fitted effect of over 55% in size; note: potency is the fitted concentration of half-maximal effect
# Chain of Cytochrome P450 2D6 (Homo sapiens) (P10635 whole entry, looked up): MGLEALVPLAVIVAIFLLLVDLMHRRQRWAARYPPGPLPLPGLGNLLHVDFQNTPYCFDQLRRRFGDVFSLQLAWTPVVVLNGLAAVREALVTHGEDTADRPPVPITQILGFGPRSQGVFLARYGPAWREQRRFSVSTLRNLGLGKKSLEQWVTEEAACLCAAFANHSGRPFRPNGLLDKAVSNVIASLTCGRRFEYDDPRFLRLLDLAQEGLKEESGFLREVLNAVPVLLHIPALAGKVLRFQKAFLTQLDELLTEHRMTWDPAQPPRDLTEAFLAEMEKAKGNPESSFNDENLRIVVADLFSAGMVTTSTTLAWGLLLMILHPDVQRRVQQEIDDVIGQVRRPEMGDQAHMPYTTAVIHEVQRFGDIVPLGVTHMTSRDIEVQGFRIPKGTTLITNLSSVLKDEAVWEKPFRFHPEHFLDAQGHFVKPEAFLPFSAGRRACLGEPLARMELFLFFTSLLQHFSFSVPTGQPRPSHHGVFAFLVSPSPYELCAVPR
# Procedure, shortened: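 P450-Glo luminescent screen: recombinant CYP2D6 enzyme–proluciferin substrate mix preincubated with compound 10 min at room temperature, then NADPH regeneration added for 1 h at room temperature. Detection reagent added for 20 min; luciferin light read as relative luminescence units.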
# [2] = target: Cytochrome P450 2C9 (Homo sapiens) (UniProt P11712); experiment: Cytochrome P450 family 2 subfamily C member 9 (CYP2C9) small molecule antagonists: luciferase biochemical (cell-free) qHTS assay (AID 1645842); conditions: P450-Glo CYP2C9 enzyme assay, luciferin luminescence; series mostly up to 57.4 µM; note: nearly all actives have a fitted effect of over 55% in size; note: potency is the fitted concentration of half-maximal effect
# Chain of Cytochrome P450 2C9 (Homo sapiens) (P11712 whole entry, looked up): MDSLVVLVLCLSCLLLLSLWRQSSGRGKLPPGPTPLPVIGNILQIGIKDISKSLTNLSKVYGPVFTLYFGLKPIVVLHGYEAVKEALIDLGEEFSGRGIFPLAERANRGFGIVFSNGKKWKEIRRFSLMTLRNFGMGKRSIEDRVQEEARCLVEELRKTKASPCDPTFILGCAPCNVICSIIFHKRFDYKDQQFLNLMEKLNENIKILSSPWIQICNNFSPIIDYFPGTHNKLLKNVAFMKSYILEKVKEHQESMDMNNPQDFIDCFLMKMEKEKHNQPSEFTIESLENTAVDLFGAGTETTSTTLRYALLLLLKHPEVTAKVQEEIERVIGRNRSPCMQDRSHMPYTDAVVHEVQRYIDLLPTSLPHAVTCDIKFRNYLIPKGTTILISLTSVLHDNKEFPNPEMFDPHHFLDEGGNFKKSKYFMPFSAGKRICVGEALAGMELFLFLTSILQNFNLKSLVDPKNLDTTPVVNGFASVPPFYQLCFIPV
# Procedure, shortened: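 Luminescence, after 20 min with luciferin detection reagent, reflected CYP2C9 turnover during a 1 h NADPH-driven reaction at 37C. Enzyme-substrate mix contained 0.4% bovine serum albumin and was preincubated with compound 10 min at room temperature.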
# Papain (Carica papaya) = Papain (Carica papaya) (UniProt P00784); experiment: Primary qHTS assay for inhibitors of the protease papain (AID 1645873; active = well fitted curve in the direction sought with a large enough effect; an effect the other way counts as inactive or inconclusive;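 note: papain turnover of Z-FR-AMC read as the AMC fluorescence gain over 10 min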); conditions: papain Z-FR-AMC cleavage, AMC fluorescence; series mostly up to 49.8 µM
# Chain of Papain (Carica papaya) (P00784 whole entry, looked up, the tested form may be a part): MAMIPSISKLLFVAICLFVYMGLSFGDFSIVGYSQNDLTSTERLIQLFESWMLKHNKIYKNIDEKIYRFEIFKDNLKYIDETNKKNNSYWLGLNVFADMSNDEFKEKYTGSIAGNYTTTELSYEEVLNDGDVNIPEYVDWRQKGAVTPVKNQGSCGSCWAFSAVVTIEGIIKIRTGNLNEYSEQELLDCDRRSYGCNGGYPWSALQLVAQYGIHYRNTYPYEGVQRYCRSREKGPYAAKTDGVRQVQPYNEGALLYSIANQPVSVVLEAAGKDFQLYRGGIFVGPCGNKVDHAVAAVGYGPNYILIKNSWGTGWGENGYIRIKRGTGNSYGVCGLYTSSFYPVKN
# [3] = Primary qHTS for inhibitors of nuclear receptor binding SET domain protein 2 (NSD2) in an isogenic RCH-ACV NSD2 p.E1099K mutant (9B) (AID 1645876; active = well fitted curve in the direction sought with a large enough effect; an effect the other way counts as inactive or inconclusive; note: nearly all actives have a fitted effect of over 70% in size; note: potency is the fitted concentration of half-maximal effect); conditions: RCH-ACV NSD2 E1099K (9B) viability, CellTiter-Glo, 72 h; series mostly up to 44.9 µM
# [4] = target: Cytochrome P450 3A4 (Homo sapiens) (UniProt P08684); experiment: Cytochrome P450 family 3 subfamily A member 4 (CYP3A4) small molecule antagonists: luciferase qHTS assay (AID 1645841); conditions: P450-Glo CYP3A4 enzyme assay, luciferin luminescence; series mostly up to 57.4 µM; note: nearly all actives have a fitted effect of over 45% in size
# Chain of Cytochrome P450 3A4 (Homo sapiens) (P08684 whole entry, looked up): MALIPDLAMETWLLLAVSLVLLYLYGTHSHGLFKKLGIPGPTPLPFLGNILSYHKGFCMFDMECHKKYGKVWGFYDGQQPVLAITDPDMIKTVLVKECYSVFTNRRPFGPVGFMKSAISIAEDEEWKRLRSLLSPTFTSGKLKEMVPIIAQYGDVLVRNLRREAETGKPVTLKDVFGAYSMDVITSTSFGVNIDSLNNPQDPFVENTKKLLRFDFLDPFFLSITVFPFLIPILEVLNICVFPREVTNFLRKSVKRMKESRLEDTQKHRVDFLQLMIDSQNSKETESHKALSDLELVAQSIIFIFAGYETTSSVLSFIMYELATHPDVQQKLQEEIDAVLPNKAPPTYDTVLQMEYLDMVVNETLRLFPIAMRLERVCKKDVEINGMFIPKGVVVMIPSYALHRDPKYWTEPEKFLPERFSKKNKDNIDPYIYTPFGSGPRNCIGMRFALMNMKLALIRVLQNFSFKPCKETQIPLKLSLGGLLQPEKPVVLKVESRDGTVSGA
# Procedure, shortened: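 P450-Glo CYP3A4 enzyme with proluciferin substrate was preincubated with DMSO-dissolved compounds for 10 min at room temperature. NADPH regeneration solution started a 1 h reaction. Detection reagent stopped it, and luminescence was read after 20 min.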
# [5] = Primary qHTS for inhibitors of nuclear receptor binding SET domain protein 2 (NSD2) in an RCH-ACV wild type WT cells (2C) (AID 1645877; active = well fitted curve in the direction sought with a large enough effect; an effect the other way counts as inactive or inconclusive; note: nearly all actives have a fitted effect of over 70% in size; note: potency is the fitted concentration of half-maximal effect); conditions: RCH-ACV (leukaemia line) NSD2 WT (2C) viability, CellTiter-Glo, 72 h; series mostly up to 44.9 µM
# [6] = target: N-terminal Xaa-Pro-Lys N-methyltransferase 1 (Homo sapiens) (UniProt Q9BV86); experiment: Confirmatory qHTS for Inhibitors of N-terminal methyltransferase 1 (NTMT1): MTaseGlo Assay (AID 1645874; active = well fitted curve in the direction sought with a large enough effect; an effect the other way counts as inactive or inconclusive; note: potency is the fitted concentration of half-maximal effect; nearly all actives have a fitted effect of over 65% in size); conditions: NTMT1 enzyme, MTase-Glo SAH luminescence
# Chain of N-terminal Xaa-Pro-Lys N-methyltransferase 1 (Homo sapiens) (Q9BV86 whole entry, looked up): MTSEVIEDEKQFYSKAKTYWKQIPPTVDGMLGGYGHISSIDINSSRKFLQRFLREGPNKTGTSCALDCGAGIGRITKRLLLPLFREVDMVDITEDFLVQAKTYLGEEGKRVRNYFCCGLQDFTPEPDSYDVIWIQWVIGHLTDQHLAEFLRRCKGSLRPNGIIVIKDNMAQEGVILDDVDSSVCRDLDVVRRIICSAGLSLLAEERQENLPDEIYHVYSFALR
# Procedure, shortened: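 Preincubation of NTMT1 (125 nM) plus SAM (100 uM) with test compounds lasted 15 min; methylation of 1 uM SPKRIA then proceeded 30 min in the dark at room temperature. Luciferase signal reported SAH produced.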
# [7] = target: Catechol O-methyltransferase (Homo sapiens) (UniProt P21964); experiment: Confirmatory Screen for Target Class Profiling of Small Molecule Inhibitors of Methyltransferases (AID 1745852; calls by dose curve); conditions: MTase-Glo luminescence, SAH detection, recombinant enzyme; measured here: COMT max response; stronger effect = lower value
# Chain of Catechol O-methyltransferase (Homo sapiens) (P21964 whole entry, looked up): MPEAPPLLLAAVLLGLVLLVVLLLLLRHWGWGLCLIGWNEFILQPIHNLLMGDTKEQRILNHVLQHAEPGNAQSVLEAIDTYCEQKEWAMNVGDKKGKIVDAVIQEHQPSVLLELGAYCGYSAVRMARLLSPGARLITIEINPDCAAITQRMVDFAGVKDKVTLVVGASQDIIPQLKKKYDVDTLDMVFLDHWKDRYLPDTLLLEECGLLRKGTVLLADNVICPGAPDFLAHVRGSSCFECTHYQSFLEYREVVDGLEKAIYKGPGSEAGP
# [8] = target: Guanidinoacetate N-methyltransferase (Homo sapiens) (UniProt Q14353); experiment: as above; conditions: MTase-Glo luminescence, SAH detection, recombinant enzyme; activity change, negative = inhibition: at 57.3 µM (top of the series)
# [9] = target: Nicotinamide N-methyltransferase (Homo sapiens) (UniProt P40261); experiment: as above; conditions: MTase-Glo luminescence, SAH detection, recombinant enzyme; measured here: NNMT max response; stronger effect = lower value
# Chain of Nicotinamide N-methyltransferase (Homo sapiens) (P40261 whole entry, looked up): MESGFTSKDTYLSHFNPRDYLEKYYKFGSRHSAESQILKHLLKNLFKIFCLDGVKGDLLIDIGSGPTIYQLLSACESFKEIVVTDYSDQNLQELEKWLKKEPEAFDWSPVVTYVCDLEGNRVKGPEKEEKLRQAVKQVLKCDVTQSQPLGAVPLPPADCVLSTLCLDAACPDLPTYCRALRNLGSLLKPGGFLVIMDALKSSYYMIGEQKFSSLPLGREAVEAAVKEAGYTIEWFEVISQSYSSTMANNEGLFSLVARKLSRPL
# [10] = target: Phenylethanolamine N-methyltransferase (Homo sapiens) (UniProt P11086); experiment: as above; conditions: MTase-Glo luminescence, SAH detection, recombinant enzyme; measured here: PNMT max response; stronger effect = lower value
# Chain of Phenylethanolamine N-methyltransferase (Homo sapiens) (P11086 whole entry, looked up): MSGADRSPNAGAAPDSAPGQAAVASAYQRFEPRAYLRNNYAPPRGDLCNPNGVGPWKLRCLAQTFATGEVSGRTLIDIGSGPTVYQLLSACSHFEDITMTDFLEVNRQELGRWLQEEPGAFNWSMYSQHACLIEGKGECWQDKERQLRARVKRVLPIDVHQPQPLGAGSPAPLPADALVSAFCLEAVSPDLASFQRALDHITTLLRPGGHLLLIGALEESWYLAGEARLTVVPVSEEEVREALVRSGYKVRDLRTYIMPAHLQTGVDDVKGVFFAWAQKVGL
structure (smiles),measurement,setting,value
CC(N)C(=O)OC(C)(C)Cc1ccc(Cl)cc1 (stereo not given),Potency,[1],12.3 µM (active)
same,Potency,[2],12.3 µM (active)
same,Potency,Papain (Carica papaya),inactive
same,Potency,[3],inactive
NC(=O)C(c1ccccc1)(c1ccccc1)[C@@H]1CCN(CCc2ccc3c(c2)CCO3)C1,Potency,[1],0.617 µM (active)
same,Potency,[2],inactive
CCCCCCCC/C=C/C(=O)O,Potency,[1],inactive
same,Potency,[2],inactive
CN(C)c1ccc(N=NS(=O)(=O)O)cc1,Potency,[1],2.37 µM (active)
same,Potency,[2],0.728 µM (active)
Cc1nc2ccccc2n1Cc1ccc(Cl)cc1,Potency,[1],7.76 µM (active)
same,Potency,[2],11 µM (active)
NS(=O)(=O)c1ccc(-n2nc(C(F)(F)F)cc2-c2ccc(Cl)cc2)cc1,Potency,[1],7.56 µM (active)
same,Potency,[2],10.7 µM (active)
same,Potency,Papain (Carica papaya),inactive
Nc1c(CC(=O)O)cccc1C(=O)c1ccc(Br)cc1,Potency,[1],inactive
same,Potency,[2],inactive
Fc1ccc2[nH]c(CN3CCN(c4ccccn4)CC3)cc2c1,Potency,[1],5.35 µM (active)
same,Potency,[2],6.74 µM (active)
same,Potency,Papain (Carica papaya),inactive
CCOC(=O)c1ccccc1O,Potency,[1],inactive
same,outcome,[4],inactive
same,Potency,[2],inactive
same,Potency,[3],inactive
same,Potency,[5],inactive
Nc1ccc(O)c([N+](=O)[O-])c1,Potency,[1],32.9 µM (active)
same,Potency,[2],21.8 µM (active)
COc1cccc2c1C(=O)c1c(O)c3c(c(O)c1C2=O)C[C@@](O)(C(=O)CO)C[C@@H]3O[C@H]1C[C@H](N)[C@H](O[C@@H]2CCCCO2)[C@H](C)O1,Potency,[1],inactive
same,Potency,[2],12.3 µM (active)
same,Potency,[3],0.0067 µM (active)
same,Potency,[5],0.0038 µM (active)
CN1CCN(c2cc3c(nn2)Oc2ccccc2N3C)CC1,Potency,[1],inactive
same,Potency,[2],inactive
Oc1c(Br)cc(Br)c2cccnc12,Potency,[1],inactive
same,outcome,[4],inactive
same,Potency,[2],inactive
same,Potency,[3],3.76 µM (active)
same,Potency,[5],3.35 µM (active)
CC(=O)SCC(CC(=O)c1ccc(C)cc1)C(=O)O (stereo not given),Potency,[1],inactive
Cc1c(C(=O)O)c(O)cc2c1C(=O)c1c(O)c([C@@H]3O[C@H](CO)[C@@H](O)[C@H](O)[C@H]3O)c(O)c(O)c1C2=O,Potency,[1],inactive
Nc1ccc(C(=O)O)c(O)c1,Potency,[1],inactive
same,Potency,[2],inactive
same,Potency,[3],inactive
same,Potency,[5],inactive
CS(=O)(=O)c1ccc(-n2nc(C(F)(F)F)cc2-c2ccc(F)cc2)cc1,Potency,[1],9.52 µM (active)
same,Potency,[2],3.38 µM (active)
same,Potency,Papain (Carica papaya),inactive
same,Potency,[3],inactive
same,Potency,[5],inactive
CC(C)(C)c1nnc(NS(=O)(=O)c2ccc(N)cc2)s1,Potency,[1],inactive
same,Potency,[2],inactive
same,Potency,[3],inactive
same,Potency,[5],inactive
Clc1ccccc1-c1nc(-c2ccncc2)no1,Potency,[1],3.47 µM (active)
same,Potency,[2],5.49 µM (active)
same,Potency,[6],25.1 µM (active)
N=C1N=C(N)c2cc3ccccc3cc21,Potency,[1],31.7 µM (active)
same,Potency,[2],inactive
N=C(N)N,Potency,[1],inactive
same,outcome,[4],inactive
same,Potency,[2],inactive
same,Potency,[3],inactive
same,Potency,[5],inactive
c1ccc2sc(SSc3nc4ccccc4s3)nc2c1,Potency,[1],inactive
same,Potency,[2],9.52 µM (active)
COC(=O)C1=C(C)NC(C)=C(C(=O)OC)C1c1cccc(NC(=O)NCCCN2CCC(c3cccc(OC)c3)CC2)c1,Potency,[1],4.25 µM (active)
same,Potency,[2],1.69 µM (active)
same,Potency,Papain (Carica papaya),inactive
same,Potency,[3],4.59 µM (active)
same,Potency,[5],4.59 µM (active)
same,activity,[7],-1.21% and -6.68%
same,"activity change, negative = inhibition",[8],0% and 10.5%
same,activity,[9],-24.5% and -25.9%
same,activity,[10],0.516% and -5.06%
Cc1cc(O)c2ccccc2c1O,Potency,[1],11 µM (active)
O=C(Nc1ccc2c(c1)CCN(Cc1ncn[nH]1)C2)c1ccccc1-c1ccc(C(F)(F)F)cc1,Potency,[1],0.12 µM (active)
same,Potency,[2],10.7 µM (active)
same,Potency,Papain (Carica papaya),inactive
same,Potency,[3],inactive
Nc1ccc(O)c(C(=O)O)c1,Potency,[1],inactive
same,Potency,[2],inactive
CO/N=C(\C(=O)N[C@@H]1C(=O)N2C(C(=O)O)=C(COC(C)=O)CS[C@H]12)c1csc(N)n1,Potency,[1],inactive
same,Potency,[2],inactive
same,Potency,Papain (Carica papaya),inactive
CCCCN(CC)c1nc(C)nc2c1c(C)cn2-c1c(C)cc(C)cc1C,Potency,[1],inactive
same,Potency,[2],12 µM (active)
same,Potency,Papain (Carica papaya),inactive
same,Potency,[5],inactive
CN(CCCOc1ccc(Cc2ccccc2)cc1)CCC(=O)O,Potency,[1],inactive
same,Potency,[2],inactive
same,Potency,Papain (Carica papaya),inactive
CCC1C(=O)OCC1Cc1cncn1C (stereo not given),Potency,[1],inactive
same,outcome,[4],inactive
same,Potency,[2],inactive
same,Potency,Papain (Carica papaya),inactive
same,Potency,[3],inactive
same,Potency,[5],inactive
c1ccc2sc(SN3CCOCC3)nc2c1,Potency,[1],inactive
same,Potency,[2],10.7 µM (active) and 15.5 µM (active)
same,Potency,[3],inactive
same,Potency,[5],inactive
CCOc1ccc2nc(S(N)(=O)=O)sc2c1,Potency,[1],inactive
CC(=O)c1ccc(OCC(=O)N2CCCCC2)cc1,Potency,[1],inactive
same,Potency,[2],inactive
same,Potency,[3],inactive
same,Potency,[5],inactive
CCCC(=O)OC[C@@H](OC(=O)CCC)[C@@H](OC(=O)CCC)[C@H](Cn1c2nc(=O)[nH]c(=O)c-2nc2cc(C)c(C)cc21)OC(=O)CCC,Potency,[1],7.76 µM (active)
NCCO,Potency,[1],inactive
same,Potency,[2],inactive
same,Potency,[3],inactive
